A short description of assay [1]: TOX21_p53_BLA_p2_viability: Viability Assessment in the Tox21 HCT-116 p53 Agonism Beta-lactamase Assay, Phase 2 (AID 2283591; active = hit-call score of the fitted dose curve at least 0.9, where 1 is the maximum;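 note: compound exposure lasted 16 h at 37 °C; actives lower the ATP signal meaning cytotoxicity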). The method, boiled down: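 HCT116 p53-bla cells, 4000/well, dosed after 5 h plating (217-fold dilution of DMSO stocks) and incubated 16 h at 37C. Viability taken as cellular ATP by CellTiter-Glo luminescence after 30 min RT; signal loss marks cytotoxicity.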

Assay [2] in a line: TOX21_p53_BLA_p3_viability: Viability Assessment in the Tox21 HCT-116 p53 Agonism Beta-lactamase Assay, Phase 3 (AID 2283593; active = hit-call score of the fitted dose curve at least 0.9, where 1 is the maximum;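 note: cells exposed to compound for 16 h before reading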). A digest of the protocol: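 HCT116 cells, 4000/well, dosed 5 h after plating by pin transfer (217-fold dilution from DMSO stock) and incubated 16 h at 37C, 5% CO2. Viability read as ATP luminescence with CellTiter-Glo after 30 min at room temperature.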

Assay [3] is described as follows: TOX21_p53_BLA_p4_viability: Viability Assessment in the Tox21 HCT-116 p53 Agonism Beta-lactamase Assay, Phase 4 (AID 2283597; active = hit-call score of the fitted dose curve at least 0.9, where 1 is the maximum;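 note: hits lower the luminescence signal meaning cytotoxicity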). The method, boiled down:
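HCT-116 p53-bla cells, 4000/well, dosed after 5 h attachment and incubated 16 h at 37 °C, 5% CO2. Viability from CellTiter-Glo ATP luminescence after 30 min at room temperature, taken after the beta-lactamase read; loss of signal indicates cytotoxicity.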

The nature of assay [4]: TOX21_p53_BLA_p5_viability: Viability Assessment in the Tox21 HCT-116 p53 Agonism Beta-lactamase Assay, Phase 5 (AID 2283600; active = hit-call score of the fitted dose curve at least 0.9, where 1 is the maximum). The method, boiled down:
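HCT-116 p53 beta-lactamase reporter cells, 4000/well, were exposed to compound (pin transfer, 217-fold dilution) for 16 hours at 37C. Cellular ATP was read by CellTiter-Glo luminescence after 30 min at room temperature.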

Assay [5] is described as follows: CCTE_Shafer_MEA_acute_spike_number: CCTE's Neural Acute Assay for Total Number of Spikes, Shafer Lab (AID 2284008). A digest of the protocol:
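Rat primary cortical neurons on 48-well MEA plates, DIV 13 or 15, at 37 C. 40 min baseline then 40 min with compound (0.03-40 uM); spikes detected at 8x rms noise, expressed as percent change from baseline.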

Assay [6] is described as follows: CCTE_Shafer_MEA_acute_firing_rate_mean: CCTE's Neural Acute Assay for Mean Firing Rate, Shafer Lab (AID 2284009).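 Note: analyzed for loss of signal so actives lower firing rate relative to DMSO.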 The method, boiled down:
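Rat primary cortical neurons on 48-well MEA plates, dosed at 0.03-40 uM on DIV 13 or 15; 40 min spontaneous activity recorded at 37 C before and after compound. Spike rate per electrode averaged per well, expressed as percent change from baseline.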

Assay [7] can be described thus: CCTE_Harrill_HTTr_Viability_MCF7: CCTE's 6-hour Cell Viability Assessment for the High-Throughput Transcriptomics (HTTr) Platform, in MCF-7 cells cultured in DMEM + 10% fetal bovine serum, Harrill Lab (AID 2284010). The method, boiled down: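 Viability measured through PI dye exclusion by high-content imaging at 6 h post-dosing.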
Assay [8] can be described thus: CCTE_Harrill_HTTr_CellCount_MCF7: CCTE's Cell Proliferation Assessment for the High-Throughput Transcriptomics (HTTr) Platform, Harrill Lab (AID 2284012; active = hit-call score of the fitted dose curve at least 0.9, where 1 is the maximum;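 note: count of Hoechst-stained nuclei per well by high-content imaging in MCF-7 cells; intended direction is loss of nuclei count meaning fewer cells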). The method, boiled down:
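Nuclei counting (Hoechst, high content imaging) in MCF-7 after a 6 h treatment at eight concentrations. Activity fitted bidirectionally, DMSO as negative control.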

A short description of assay [9]: CCTE_Shafer_MEA_acute_burst_number: CCTE's Neural Acute Assay for Single-Electrode Bursts, Shafer Lab (AID 2284013). The method, boiled down:
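Primary rat cortical neurons on 16-electrode MEA wells, treated on DIV 13 or 15 with compound at 0.03-40 uM. Single-electrode burst count from 40-min recordings at 37 C before and after exposure; percent change from baseline per well, DMSO negative control.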

Assay [10] in a line: CCTE_Shafer_MEA_acute_burst_duration_mean: CCTE's Neural Acute Assay for Mean Burst Duration, Shafer Lab (AID 2284014).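 Note: hits are decreases in mean burst duration relative to DMSO controls.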 A digest of the protocol: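 Rat primary cortical neurons on 48-well MEA, treated at DIV 13 or 15 with 0.03-40 uM in at least 3 wells. Value is percent change in mean burst duration, comparing 40 min recordings at 37 C before and during exposure.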
Assay [11] in a line: CCTE_Shafer_MEA_acute_per_burst_spike_number_mean: CCTE's Neural Acute Assay for Average Number of Spikes Per Burst, Shafer Lab (AID 2284015).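 Note: hits are decreases in mean spikes per burst versus baseline.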 A digest of the protocol:
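Percent change in mean spikes per single-electrode burst is compared between a 40 min baseline and a 40 min recording with compound (0.03-40 uM). Cultures were rat cortical neurons on MEA plates at DIV 13 or 15, recorded at 37 C, with DMSO as the negative control.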

Assay [12] in a line: CCTE_Shafer_MEA_acute_interburst_interval_mean: CCTE's Neural Acute Assay for Mean Interburst Interval, Shafer Lab (AID 2284016).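 Note: percent change of mean interburst interval versus each well's own pre-dose baseline; curves fitted for decrease in interburst interval relative to DMSO.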 The method, boiled down:
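Percent change in mean single-electrode interburst interval was calculated per well from 40 min recordings before and after compound (0.03-40 uM). Recordings were made at 37 C on rat cortical cultures at DIV 13 or 15, with spikes detected at 8x rms threshold.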

The nature of assay [13]: CCTE_Shafer_MEA_acute_burst_percentage_mean: CCTE's Neural Acute Assay for Percentage of Spikes in a Burst, Shafer Lab (AID 2284017). The method, boiled down:
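Well-level mean burst percentage from a 40-min recording after compound (0.03-40 uM) expressed as percent change from a 40-min baseline at 37C. Cultures: primary rat cortical neurons on MEA, dosed on DIV 13 or 15; fitted downward relative to DMSO.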

Assay [14] is described as follows: CCTE_Shafer_MEA_acute_per_network_burst_spike_number_std: CCTE's Neural Acute Assay for Standard Deviation of Number of Spikes in a Network Burst, Shafer Lab (AID 2284020).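 Note: fitted for decrease in spike-number SD versus DMSO so actives lower it.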 The method, boiled down: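 Rat primary cortical neurons on 48-well MEA (16 electrodes/well), treated DIV 13 or 15 at 0.03-40 uM, ≥3 wells per compound. 40 min recordings at 37 C before and after dosing; value is percent change in network-burst spike-number SD, negative direction vs DMSO.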

Assay [15] in a line: CCTE_Shafer_MEA_acute_per_network_burst_electrodes_number_mean: CCTE's Neural Acute Assay for Mean Number of Electrodes in a Network Burst, Shafer Lab (AID 2284021).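 Note: curves fitted for decreases only so hits reduce electrodes per burst.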 The method, boiled down: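 Rat primary cortical neurons on 48-well MEAs, DIV 13 or 15, were treated at 0.03-40 uM. Spikes were detected at 8x rms noise and recorded at 37 C. The mean electrodes per network burst in a 40 min exposure recording was expressed as percent change from a 40 min baseline.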

Assay [16] can be described thus: CCTE_Shafer_MEA_acute_network_burst_percentage: CCTE's Neural Acute Assay for Percentage of Network Bursts, Shafer Lab (AID 2284022).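 Note: curves fitted for loss so actives lower network burst percentage.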 The method, boiled down:
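Rat primary cortical neuron networks on 48-well MEA plates, DIV 13 or 15, treated acutely with compound (0.03-40 uM, at least three wells). Percent of spikes within network bursts compared between 40-min recordings before and during exposure at 37 C, expressed as percent change.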

A short description of assay [17]: CCTE_Shafer_MEA_acute_cross_correlation_HWHM: CCTE's Neural Acute Assay for Cross Correlation at Half Width at Half Maximum, Shafer Lab (AID 2284026).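 Note: spontaneous network firing of rat primary cortical neurons on multiwell microelectrode arrays; hits are a decrease in cross-correlogram half width relative to DMSO.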 A digest of the protocol: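 Rat primary cortical neurons on 48-well MEA plates; 40-min baseline and 40-min post-exposure recordings at 37 C on DIV 13 or 15, compounds 0.03-40 uM. Spikes detected at 8x rms noise; percent change in cross-correlogram HWHM per well vs baseline.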

Assay [18] in a line: CCTE_Shafer_MEA_dev_firing_rate_mean: CCTE's Neural Network Formation Assay for Mean Firing Rate, Shafer Lab (AID 2284031).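 Note: AUC of well mean spike rate recorded on DIV 5 7 9 and 12; curve fitted for loss of firing so AC50 reflects decreased mean firing rate.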 A digest of the protocol:
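Developing rat cortical networks on MEA plates undergo 12-day compound exposure. Firing frequency, averaged across active electrodes, is integrated as area under the curve over four recording days, referenced to DMSO.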

Assay [19] can be described thus: CCTE_Shafer_MEA_dev_per_burst_spike_percent: CCTE's Neural Network Formation Assay for Percent of Spikes in a Burst, Shafer Lab (AID 2284032).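 Note: fitted as a decrease in burst spike percentage below DMSO baseline.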 A digest of the protocol:
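Rat primary cortical neurons on 16-electrode MEA wells, dosed from plating day 0 for 12 days with renewal on DIV 5 and 9; spikes-in-bursts percentage averaged over bursting electrodes, collapsed as AUC across days 5, 7, 9, 12; loss direction versus DMSO.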

Values joined by “and” are separate entries in the source; they are usually repeats but may differ in a detail not shown here. Identical values can stand only once. Records with an inconclusive call do not appear. Some compounds were tested as several samples or in several runs, with calls that do not always agree. Active and inactive are the calls of the source. Rule for the calls, unless noted: active = hit-call score of the fitted dose curve at least 0.9, where 1 is the maximum; inactive = score below 0.9.

In the case of `[Cd+2].[Cl-].[Cl-]`, the AC50 (commonly the concentration giving half of the maximal activity seen) in [1] is 67.9 µM (active) and 68.1 µM (active); in assay [2] it was 69.2 µM (active); in assay [3], 68.6 µM (active); in assay [4] it was 76.2 µM (active); in assay [18], 0.331 µM (active); in assay [19], 0.436 µM (active). The outcome in assay [2], in assay [3], in assay [4], in assay [5], in [6] and in [7] was inactive. Moreover, the compound was classed as inactive in [8], in [9], in assay [10], in assay [11], in [12] and in assay [13]. In addition, the outcome in [14], in [15], in assay [16] and in [17] was inactive.
